ChEMBL document CHEMBL4513135, “CO-ADD screening of IQOG CSIS (Spain) compounds”
Entries with a potency or affinity are not part of this list.

System: Cryptococcus neoformans
Details: Concentration 32 ug.mL-1; ASSAY_TEST Inhibition of Fungal Growth; detection method Resazurin; Absorption (OD600-OD570); plate type 384well; NBS; CORNING #3640

Compound | Inhibition
C=C1CN(C)c2c(C#N)c(-c3ccccc3)c(C#N)c(=O)n21 | -24.16%
N#CC1=C(N)Oc2c(ccc3ccccc23)C1c1ccc(Cl)c(Cl)c1 (stereo not given) | -2.77%
Cl.ClCCCN1CCCCC1 | -10.65%
CCOc1nc(N)c(C#N)cc1C#N.Cl | -26.15%
O=C1OC(c2ccccc2)=NC12CC2c1ccc([N+](=O)[O-])cc1 (stereo not given) | -2.27%
Cc1nc(Nc2ccccc2)c2cnn(-c3ccccc3)c2n1 | -5.65%
CNCc1cc2cc(OC)ccc2n1C.Cl | 1.35%
Cc1nc2c3cnn(-c4ccccc4)c3nc(C)n2n1 | -6.35%
NNC(=O)C1(NC(=O)c2ccccc2)CC1c1cccc(O)c1 (stereo not given) | -0.7%
C#CCN(C)c1nc(NCCC2CCN(Cc3ccccc3)CC2)c(C#N)cc1C#N.Cl | 0.75%
CCOc1nc(N)c(C#N)c(-c2ccccc2)c1C#N | -46.51%
Cc1nc(NCc2ccccc2)c2cnn(-c3ccccc3)c2n1 | -3.46%
CC(=O)/C=C/C1CCN(Cc2ccccc2)CC1 | -60.96%
CCOC(N)=CC#N | -10.57%
O=C(N/N=C/c1c[nH]c2ccccc12)c1ccco1 | -1.51%
N#C/C(=C\c1ccccc1)C(=O)c1ccccc1 | 5.95%
O=C(N/N=C/c1c[nH]c2ccccc12)C(c1ccccc1)c1ccccc1 | -1.94%
N#CC1=C(N)NC(=O)CC1c1ccccc1 (stereo not given) | -51.84%
N#Cc1c(N)nc(NCCC2CCN(Cc3ccccc3)CC2)c(C#N)c1-c1ccccc1 | -17.88%
COc1cccc(-c2c(C#N)c(=O)oc3c2ccc2ccccc23)c1 | -2.58%

Compound | Inhibition
O=C(COc1ccc2ccccc2c1)NNCc1c[nH]c2ccccc12 | -4.32%
Cc1cnc2ccc(Br)cn12 | -0.9%
COc1ccc(C2c3c(ccc4ccccc34)OC(=NBr)C2(Br)C#N)cc1 (stereo not given) | -63.65%
Cc1ccc(C2c3ccc4ccccc4c3Oc3nc4c(c(N)c32)CCCC4)cc1.Cl (stereo not given) | 0.21%
NC(=O)c1cc2cc(OCc3ccccc3)ccc2[nH]1 | -61.34%
CC(=O)Nc1n[nH]c2nc(N)c(C#N)c(-c3ccccc3)c12 | -57.93%
N#Cc1c(N)nc(O)c(C#N)c1-c1ccccc1 | -42.69%
Cn1ccnc1C1c2ccc3cccnc3c2Oc2nc3c(c(N)c21)CCC3 (stereo not given) | -104.91%
CC(C)(C)OC(=O)Nc1ncccc1Br | -55.01%
Cc1nc2c3c(C)nn(-c4ccccc4)c3ncn2n1 | -2.13%
COc1ccc(C2c3ccc4ccccc4c3Oc3nc4c(c(N)c32)CCCC4)c(OC)c1 (stereo not given) | -0.17%
COc1ccccc1C1C(C#N)=C(N)Oc2ccc3ccccc3c21 (stereo not given) | -18.76%
O=C(N/N=C/c1ccc([N+](=O)[O-])cc1)c1cc2ccccc2[nH]1 | -3.37%
Cl.Nc1c2c(nc3c1C(c1ccccc1)c1c(ccc4ccccc14)O3)CCCC2 (stereo not given) | -0.7%
COc1cc(Br)c(C=O)cc1OC | -3.9%
CN1C/C(=C\Cl)n2c1c(C#N)cc(C#N)c2=O | -52.5%
COc1nc(N)c(C#N)cc1C#N | -30.91%
C=CCNCc1cc2cc(OCCCC3CCN(Cc4ccccc4)CC3)ccc2[nH]1.O.O=C(O)C(=O)O.O=C(O)C(=O)O | -57.95%
COc1ccc(C2C(C#N)=C(N)Oc3[nH]nc(C)c32)cc1 (stereo not given) | -3.79%
Cc1ccc(C2c3ccc4ccccc4c3Oc3nc4c(c(N)c32)CCCC4)cc1 (stereo not given) | 5.66%
